{"source": "PubChem BioAssay", "key": {"[1]": {"experiment": "stimulators of nuclear beta-catenin in C2C12, primary screen, imaging, WNT3A-conditioned medium, mouse C2C12, NPC library (AID 1117326; in the data active = nuclear beta-catenin stimulation mostly above about 4.2%, no sharp cut-off; inactive = mostly below about 10%)", "conditions": "stronger effect = higher value"}, "[2]": {"experiment": "stimulators of insulin release from INS-1E, primary screen, cell-based, 5 mM glucose, NPC library (AID 1117329;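 active = compound raises insulin release from rat beta cells at 5 mM glucose, no numeric limit stated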)", "conditions": "rat INS-1E insulin secretion, at 10 µM, stronger effect = higher value"}, "[3]": {"experiment": "growth inhibition of GSK3B-pretreated HCT116 cells – cell-based, CellTiter-Glo, 0.2 to 20 µM (AID 1117336;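 active = compounds lowering colon cancer cell viability after pretreatment blocking the GSK3B kinase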)", "conditions": "HCT116 viability after GSK3B inhibitor, at 20 µM, stronger effect = higher value"}, "[4]": {"experiment": "inhibition of endothelial tube formation, primary screen, imaging, VEGF stimulated, CD31 staining, tube area, NPC library (AID 1117340;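 active = compound that reduces growth-factor-driven endothelial tube area in a mixed cell culture, no cutoff stated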)", "conditions": "VEGF-stimulated ADSC/ECFC co-culture, at 10 µM, stronger effect = higher value"}, "[5]": {"experiment": "glucagon-like peptide 1 release enhancers, primary assay, NCI-H716 cell line, NPC library (AID 1117341;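 active = compound raises GLP1 secretion from the human gut endocrine cells, with no numeric limit stated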)", "conditions": "NCI-H716 cells, at 10 µM, stronger effect = higher value"}, "[6]": {"experiment": "HCT116 colon cancer cell growth inhibition, primary screen, CellTiter-Glo luminescence, NPC library (AID 1117342;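 active = compounds that lower survival of HCT116 colon cancer cells in the luminescence readout, no numeric limit stated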)", "conditions": "at 20 µM (top of the series)"}, "[7]": {"experiment": "CellTiter-Glo luminescent readout of SW480 viability loss, NPC library primary (AID 1117343;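 active = compounds that lower viability of the colon cancer cells in the luminescence readout, with no numeric limit stated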)", "conditions": "CellTiter-Glo luminescence; at 20 µM (top of the series)"}, "[8]": {"experiment": "decreased DLD-1 cellular survival, CellTiter-Glo luminescent readout, NPC compound collection, primary HTS (AID 1117346;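 active = compounds that lower survival of DLD-1 colon cancer cells in the luminescence readout, no cutoff given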)", "conditions": "DLD-1 viability, CellTiter-Glo luminescence; at 20 µM (top of the series)"}, "[9]": {"experiment": "polyglutamine-triggered caspase-3 activation inhibitors, cell-based (AID 1583)", "conditions": "polyglutamine-induced caspase-3 activation, cell assay; stronger effect = higher value; concentration not given here"}, "[10]": {"experiment": "suppressors of polyQ aggregation in yeast, 75Q-TubU reporter (AID 1593)", "conditions": "Yeast 75Q polyglutamine aggregation reporter"}, "[11]": {"experiment": "circadian clock period modulators, cell-based, LOPAC library, luminescence reporter (AID 2774)", "conditions": "circadian reporter cells, at 7 µM, actives lie on both sides"}, "[12]": {"experiment": "Cy5 fluorescence quenching or enhancement artefacts, artefact control for HCV NS3 helicase inhibitor project, biochemical, LOPAC1280 (AID 687037)", "conditions": "Cy5-DNA-NS3h complex fluorescence interference counterscreen"}, "[13]": {"target": "6-phosphogluconate dehydrogenase, decarboxylating (Homo sapiens) (UniProt P52209)", "sequence (P52209 whole entry, looked up)": "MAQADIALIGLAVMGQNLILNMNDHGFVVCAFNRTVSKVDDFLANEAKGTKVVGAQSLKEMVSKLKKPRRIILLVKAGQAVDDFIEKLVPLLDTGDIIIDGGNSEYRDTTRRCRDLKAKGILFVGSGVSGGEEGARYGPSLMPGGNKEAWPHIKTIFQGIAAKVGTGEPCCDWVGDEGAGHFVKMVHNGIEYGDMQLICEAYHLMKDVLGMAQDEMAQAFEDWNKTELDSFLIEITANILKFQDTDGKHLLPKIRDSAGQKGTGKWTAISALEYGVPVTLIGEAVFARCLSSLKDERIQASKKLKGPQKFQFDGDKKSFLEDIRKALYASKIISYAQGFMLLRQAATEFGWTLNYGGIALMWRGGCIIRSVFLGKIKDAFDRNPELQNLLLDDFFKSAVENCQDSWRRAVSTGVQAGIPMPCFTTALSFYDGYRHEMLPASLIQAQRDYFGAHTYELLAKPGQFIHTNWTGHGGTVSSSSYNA", "experiment": "6PGD enzyme inhibitors, primary screen, biochemical, human, recombinant enzyme, NADPH absorbance (AID 1159550;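 active = at least 20% inhibition of 6-phosphogluconate dehydrogenase activity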)", "conditions": "recombinant 6PGD, NADPH absorbance 341 nm; at 10 µM; stronger effect = higher value"}, "[14]": {"experiment": "differential killing of epithelial or mesenchymal cells, primary screen, imaging, PC-3E GFP, TEM4-18 mCherry, co-culture (AID 1345086;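 active = compounds killing one labelled cell type while sparing the other, by normalised counts and ratio limits, not self-fluorescent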;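 for all read-outs here: cells exposed to compound for 72 h before imaging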;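 for red/green cell ratio (normalised): normalised mesenchymal count divided by normalised epithelial count so high means epithelial killing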)", "conditions": "imaging cell counts, at 1 µM; for red/green cell ratio (normalised): actives lie on both sides"}, "[15]": {"system": "Aerobactin synthetase IucA (Klebsiella pneumoniae hvKP1)", "experiment": "Biochemical IucA enzyme inhibition primary screen of the Spectrum library (AID 1346200);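 note: 100% = wells without compound and 0% = wells lacking enzyme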", "conditions": "malachite green pyrophosphate, A620, at 8 µM, stronger effect = lower value"}, "[16]": {"experiment": "sensitizers of A549 cells to miR-34 induction, primary screen, imaging, A549 dox-inducible miR-34, nuclei and caspase counts (AID 1347080;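 active = compounds whose cell count with miR-34 switched on is under 0.7 times the count with it off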)", "conditions": "A549 miR-34 inducible, Hoechst nuclei count, 48 h"}, "[17]": {"experiment": "survival rescue of mitochondrial mutant cells in low glucose, primary screen, MELAS cybrids, Rieske KO mouse fibroblasts, CellTiter-Glo (AID 1508586;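 active = mean z-score across replicates of 1.96 or higher in either the MELAS or the Rieske mutant cell line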;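 note: z relative to plate mean and SD of compound and empty wells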)"}, "[18]": {"target": "NAD(+) hydrolase SARM1 (Homo sapiens) (UniProt Q6SZW1)", "sequence (Q6SZW1 whole entry, looked up)": "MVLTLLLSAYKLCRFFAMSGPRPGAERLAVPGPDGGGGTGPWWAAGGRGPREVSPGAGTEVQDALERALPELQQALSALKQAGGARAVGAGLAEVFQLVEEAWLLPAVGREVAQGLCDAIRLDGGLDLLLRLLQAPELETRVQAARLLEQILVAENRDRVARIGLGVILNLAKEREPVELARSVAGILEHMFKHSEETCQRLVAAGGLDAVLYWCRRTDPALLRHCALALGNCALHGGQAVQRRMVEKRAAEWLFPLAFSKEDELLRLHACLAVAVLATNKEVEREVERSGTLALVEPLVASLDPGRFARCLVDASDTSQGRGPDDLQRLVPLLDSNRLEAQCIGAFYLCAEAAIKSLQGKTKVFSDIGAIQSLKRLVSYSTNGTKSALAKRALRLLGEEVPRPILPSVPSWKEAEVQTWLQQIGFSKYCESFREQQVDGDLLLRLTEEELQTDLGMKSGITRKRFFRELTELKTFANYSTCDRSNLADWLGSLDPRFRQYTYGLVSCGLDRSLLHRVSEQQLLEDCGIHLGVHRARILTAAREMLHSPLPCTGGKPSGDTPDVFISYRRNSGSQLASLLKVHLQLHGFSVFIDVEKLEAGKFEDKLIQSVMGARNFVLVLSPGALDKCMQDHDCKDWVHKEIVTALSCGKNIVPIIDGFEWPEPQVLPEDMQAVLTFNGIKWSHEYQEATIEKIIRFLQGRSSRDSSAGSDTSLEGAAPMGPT", "experiment": "SARM1 TIR NADase inhibitors, cell lysate, NAD-Glo luminescence (AID 1508614;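 active = compound whose remaining NAD level is above about 45 nM, limit read from the data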)", "conditions": "SAM-TIR HEK293T lysate NADase, at 1 µM, stronger effect = higher value"}, "[19]": {"target": "Mitogen-activated protein kinase 7 (Homo sapiens) (UniProt Q13164)", "sequence (Q13164 whole entry, looked up, the tested form may be a part)": "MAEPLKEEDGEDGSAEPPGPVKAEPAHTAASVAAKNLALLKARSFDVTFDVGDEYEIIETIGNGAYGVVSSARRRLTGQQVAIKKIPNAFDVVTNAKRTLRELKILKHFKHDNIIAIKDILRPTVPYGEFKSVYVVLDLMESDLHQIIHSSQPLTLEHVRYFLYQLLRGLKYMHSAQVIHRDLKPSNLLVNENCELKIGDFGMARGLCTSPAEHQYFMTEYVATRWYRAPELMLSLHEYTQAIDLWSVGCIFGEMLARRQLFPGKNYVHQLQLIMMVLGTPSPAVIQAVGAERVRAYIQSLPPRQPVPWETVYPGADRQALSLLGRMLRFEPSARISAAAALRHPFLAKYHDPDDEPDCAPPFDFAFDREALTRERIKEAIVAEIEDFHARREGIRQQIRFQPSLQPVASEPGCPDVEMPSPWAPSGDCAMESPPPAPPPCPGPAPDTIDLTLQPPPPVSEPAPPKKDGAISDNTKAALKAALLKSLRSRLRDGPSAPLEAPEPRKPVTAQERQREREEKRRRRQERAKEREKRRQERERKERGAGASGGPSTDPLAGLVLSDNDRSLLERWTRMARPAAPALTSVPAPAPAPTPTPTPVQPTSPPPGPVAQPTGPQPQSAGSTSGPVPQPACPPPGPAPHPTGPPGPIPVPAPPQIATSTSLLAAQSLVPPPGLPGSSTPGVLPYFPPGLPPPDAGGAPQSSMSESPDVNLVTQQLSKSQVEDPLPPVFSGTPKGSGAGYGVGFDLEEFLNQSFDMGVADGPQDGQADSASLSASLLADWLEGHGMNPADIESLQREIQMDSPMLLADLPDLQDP", "experiment": "ERK5 transactivation activators in reporter cells, primary screen, cell-based, HTS (AID 1508626;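 active = luciferase signal above three times the same-plate solvent-only control wells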;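 note: luciferase driven by Gal4-ERK5 fusion binding five Gal4 sites before minimal TATA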)", "conditions": "HeLa Gal4-ERK5 transactivation, 18 h, at 5 µM, stronger effect = higher value"}, "[20]": {"experiment": "viability rescue of complex I mutant cybrids, primary screen, cell-based, galactose medium, ATP luminescence (AID 1645843;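 active = z-score of at least 1.8 in each of two replicates, scored against plate mean and spread of sample wells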;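 note: positive z means more ATP and so rescue of galactose-driven cybrid death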)", "conditions": "complex I mutant cybrid cells, 72 h, stronger effect = higher value"}, "[21]": {"conditions": "measured here: epithelial PC-3E GFP cell survival"}, "[22]": {"conditions": "measured here: mesenchymal TEM4-18 mCherry cell survival"}, "[23]": {"conditions": "measured here: relative caspase fold change +Dox/-Dox"}, "[24]": {"conditions": "measured here: total cells with miR-34 induction, stronger effect = lower value"}, "[25]": {"conditions": "measured here: total cells without miR-34 induction"}, "[26]": {"conditions": "MELAS cybrid survival, CellTiter-Glo 48 h, stronger effect = higher value"}, "[27]": {"conditions": "Rieske KO mouse fibroblast survival, CellTiter-Glo 72 h"}}, "note": "Values joined by “and” are separate entries in the source; they are usually repeats but may differ in a detail not shown here. Equal entries are not always repeated. Where a structure was tested more than once in an assay, its records may differ in their call. Active and inactive are the calls of the source. Unless noted, the rule behind the calls is not given here."}
{"smiles": "CCO[C@H]1O[C@@H]2OC3(C)CC[C@H]4[C@H](C)CC[C@@H]([C@H]1C)[C@@]24OO3", "values": [{"measurement": "nuclear beta-catenin stimulation", "setting": "[1]; at 10 µM", "value": "6.9% (inactive)"}, {"measurement": "nuclear beta-catenin stimulation", "setting": "[1]; stimulation, at 2 µM", "value": 25.2, "unit": "%"}, {"measurement": "insulin secretion stimulation", "setting": "[2]", "value": "2.6% (inactive)"}, {"measurement": "viability decrease", "setting": "[3]", "value": "50.5% (active)"}, {"measurement": "tube area decrease", "setting": "[4]", "value": "34.8% (inactive)"}, {"measurement": "GLP1 secretion stimulation", "setting": "[5]", "value": "6.1% (inactive)"}, {"measurement": "inhibition of viability", "setting": "[6]", "value": "34.8% (inactive)"}, {"measurement": "viability decrease (inhibition)", "setting": "[7]", "value": "37.5% (inactive)"}, {"measurement": "viability decrease (inhibition)", "setting": "[8]", "value": "37.1% (inactive)"}]}
{"smiles": "O=C(CBr)Nc1ccc(Cl)cc1C(=O)c1ccccc1F", "values": [{"measurement": "nuclear beta-catenin stimulation", "setting": "[1]; at 10 µM", "value": "-1.3% (inactive)"}, {"measurement": "nuclear beta-catenin stimulation", "setting": "[1]; stimulation, at 2 µM", "value": -1, "unit": "%"}, {"measurement": "insulin secretion stimulation", "setting": "[2]", "value": "18.8% (inactive)"}, {"measurement": "viability decrease", "setting": "[3]", "value": "84.8% (active)"}, {"measurement": "tube area decrease", "setting": "[4]", "value": "108% (active)"}, {"measurement": "GLP1 secretion stimulation", "setting": "[5]", "value": "21.4% (active)"}, {"measurement": "inhibition of viability", "setting": "[6]", "value": "57.5% (active)"}, {"measurement": "viability decrease (inhibition)", "setting": "[7]", "value": "95.3% (active)"}, {"measurement": "viability decrease (inhibition)", "setting": "[8]", "value": "64.7% (active)"}]}
{"smiles": "COCC(=O)N(c1c(C)cccc1C)C(C)C(=O)OC", "note": "(stereo unspecified)", "values": [{"measurement": "nuclear beta-catenin stimulation", "setting": "[1]; at 10 µM", "value": "0.1% (inactive)"}, {"measurement": "nuclear beta-catenin stimulation", "setting": "[1]; stimulation, at 2 µM", "value": 0.5, "unit": "%"}, {"measurement": "insulin secretion stimulation", "setting": "[2]", "value": "-1.7% (inactive)"}, {"measurement": "viability decrease", "setting": "[3]", "value": "-0.7% (inactive)"}, {"measurement": "tube area decrease", "setting": "[4]", "value": "-6.8% (inactive)"}, {"measurement": "GLP1 secretion stimulation", "setting": "[5]", "value": "1.9% (inactive)"}, {"measurement": "inhibition of viability", "setting": "[6]", "value": "-27% (inactive)"}, {"measurement": "viability decrease (inhibition)", "setting": "[7]", "value": "1.1% (inactive)"}, {"measurement": "viability decrease (inhibition)", "setting": "[8]", "value": "8.85% (inactive)"}]}
{"smiles": "O=c1[nH]oc2c1CCNC2", "values": [{"measurement": "inhibition", "setting": "[9]", "value": 9.73, "unit": "%"}, {"measurement": "score", "setting": "[10]", "value": 1.55}, {"measurement": "period change", "setting": "[11]", "value": "0.075 h (inactive)"}, {"measurement": "fluorescence ratio (interference)", "setting": "[12]", "value": "1 (inactive)"}, {"measurement": "nuclear beta-catenin stimulation", "setting": "[1]; at 10 µM", "value": "0.9% (inactive)"}, {"measurement": "nuclear beta-catenin stimulation", "setting": "[1]; stimulation, at 2 µM", "value": -0.2, "unit": "%"}, {"measurement": "insulin secretion stimulation", "setting": "[2]", "value": "1.95% (inactive)"}, {"measurement": "viability decrease", "setting": "[3]", "value": "23.2% (inactive)"}, {"measurement": "tube area decrease", "setting": "[4]", "value": "2% (inactive)"}, {"measurement": "GLP1 secretion stimulation", "setting": "[5]", "value": "0.6% (inactive)"}, {"measurement": "inhibition of viability", "setting": "[6]", "value": "7% (inactive)"}, {"measurement": "viability decrease (inhibition)", "setting": "[7]", "value": "-16.8% (inactive)"}, {"measurement": "viability decrease (inhibition)", "setting": "[8]", "value": "2.4% (inactive)"}, {"measurement": "inhibition", "setting": "[13]", "value": "-2.26% (inactive)"}, {"measurement": "red/green cell ratio (normalised)", "setting": "[14]", "value": "1.27 (inactive)"}, {"measurement": "normalised cell number", "setting": "[14]; [21]", "value": 0.86}, {"measurement": "normalised cell number", "setting": "[14]; [22]", "value": 1.1}, {"measurement": "activity remaining", "setting": "[15]", "value": "105% (inactive)"}, {"measurement": "fold change", "setting": "[16]; stronger effect = lower value", "value": "0.986 (inactive) and 0.895 (inactive) and 0.961 (inactive)"}, {"measurement": "fold change", "setting": "[16]; [23]", "value": "0.885 and 0.751 and 0.995"}, {"measurement": "cell count", "setting": "[16]; [24]", "value": "10200 and 8820 and 8460"}, {"measurement": "cell count", "setting": "[16]; [25]", "value": "10400 and 9850 and 8810"}, {"measurement": "z-score", "setting": "[17]; [26]", "value": "0.562 (inactive)"}, {"measurement": "z-score", "setting": "[17]; [27]", "value": -0.393}, {"measurement": "remaining NAD", "setting": "[18]", "value": "10 nM (inactive)"}, {"measurement": "luciferase signal", "setting": "[19]", "value": "104 AU (inactive)"}, {"measurement": "z-score", "setting": "[20]", "value": "0.375 (inactive) and 2.83 (active)"}]}
{"smiles": "NCC(CC(=O)O)c1ccc(Cl)cc1", "note": "(stereo unspecified)", "values": [{"measurement": "inhibition", "setting": "[9]", "value": -4.56, "unit": "%"}, {"measurement": "score", "setting": "[10]", "value": 1.02}, {"measurement": "period change", "setting": "[11]", "value": "0.145 h (inactive)"}, {"measurement": "fluorescence ratio (interference)", "setting": "[12]", "value": "0.9 (inactive)"}, {"measurement": "nuclear beta-catenin stimulation", "setting": "[1]; at 10 µM", "value": "-0.5% (inactive)"}, {"measurement": "nuclear beta-catenin stimulation", "setting": "[1]; stimulation, at 2 µM", "value": 0.7, "unit": "%"}, {"measurement": "insulin secretion stimulation", "setting": "[2]", "value": "2.7% (inactive)"}, {"measurement": "viability decrease", "setting": "[3]", "value": "-7.8% (inactive)"}, {"measurement": "tube area decrease", "setting": "[4]", "value": "-22.1% (inactive)"}, {"measurement": "GLP1 secretion stimulation", "setting": "[5]", "value": "-2.6% (inactive)"}, {"measurement": "inhibition of viability", "setting": "[6]", "value": "-14.8% (inactive)"}, {"measurement": "viability decrease (inhibition)", "setting": "[7]", "value": "-1.8% (inactive)"}, {"measurement": "viability decrease (inhibition)", "setting": "[8]", "value": "7.35% (inactive)"}, {"measurement": "inhibition", "setting": "[13]", "value": "5.14% (inactive)"}, {"measurement": "red/green cell ratio (normalised)", "setting": "[14]", "value": "0.69 (inactive)"}, {"measurement": "normalised cell number", "setting": "[14]; [21]", "value": 1.3}, {"measurement": "normalised cell number", "setting": "[14]; [22]", "value": 0.89}, {"measurement": "activity remaining", "setting": "[15]", "value": "103% (inactive)"}, {"measurement": "fold change", "setting": "[16]; stronger effect = lower value", "value": "1.01 (inactive) and 0.984 (inactive) and 0.815 (inactive)"}, {"measurement": "fold change", "setting": "[16]; [23]", "value": "1.78 and 1.11 and 0.933"}, {"measurement": "cell count", "setting": "[16]; [24]", "value": "7900 and 7930 and 10200"}, {"measurement": "cell count", "setting": "[16]; [25]", "value": "7820 and 8060 and 12600"}, {"measurement": "z-score", "setting": "[17]; [26]", "value": "-0.717 (inactive)"}, {"measurement": "z-score", "setting": "[17]; [27]", "value": -0.464}, {"measurement": "remaining NAD", "setting": "[18]", "value": "10 nM (inactive)"}, {"measurement": "luciferase signal", "setting": "[19]", "value": "56 AU (inactive)"}, {"measurement": "z-score", "setting": "[20]", "value": "0.635 (inactive)"}]}
